Screening data as filed in PubChem.
KDM4E inh: qHTS Assay for Inhibitors of Human Jumonji Domain Containing 2E (JMJD2E); JMJD2E catalytic domain, FDH-coupled NADH fluorescence (FDH is formaldehyde dehydrogenase); actives 1.6% (n = 230,000); AID 2147, 2009; Potency, µM (doses to about 57.1 µM), for the others: at the top dose activity change, negative = inhibition, most hits filed as inhibitors; active = well fitted inhibition curve with a large enough effect, not every such curve was filed as active; inconclusive = small, poorly fitted or top-dose-only effect, or another doubt; inactive = no such curve, though single readings can be large or run the other way;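 also: potency is read from the fitted curve at half-maximal effect; 0% = wells with enzyme and -100% = buffer wells without enzyme; nearly all actives have a fitted effect of over 50% in size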
Target sequence (B2RXH2 1-337 limits assumed): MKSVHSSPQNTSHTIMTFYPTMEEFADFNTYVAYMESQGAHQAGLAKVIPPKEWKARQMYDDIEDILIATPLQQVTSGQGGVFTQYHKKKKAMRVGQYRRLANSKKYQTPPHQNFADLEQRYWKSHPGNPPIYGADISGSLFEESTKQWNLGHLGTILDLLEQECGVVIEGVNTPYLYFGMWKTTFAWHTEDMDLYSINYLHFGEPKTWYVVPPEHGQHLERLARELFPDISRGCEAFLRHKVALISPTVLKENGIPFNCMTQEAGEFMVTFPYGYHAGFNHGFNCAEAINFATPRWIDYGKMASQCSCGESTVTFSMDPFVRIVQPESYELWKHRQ
L3MBTL1 inh-1: qHTS Assay for the Inhibitors of L3MBTL1; Lethal(3)malignant brain tumor-like protein 1 (Homo sapiens), Q9Y468; actives 0.66% (n = 230,000); AlphaScreen L3MBTL1–H3K9me1 peptide binding; Potency, µM (top dose mostly 57.1 µM), inactives show at the highest dose activity, negative = inhibition, actives largely listed as inhibitors; AID 485360, 2010; also: potency is read from the fitted curve at half-maximal effect; % is scaled to controls: 0 for no effect and ±100 for the full control effect; nearly all actives have a fitted effect of over 60% in size
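L3MBTL1 (50 nM) pre-complexed 30 min with biotinylated H3(1-15)K9me1 peptide (75 nM), then compounds added for 30 min at room temperature; AlphaScreen streptavidin donor/nickel chelate acceptor beads (10 ug/mL final) read after 30 min dark incubation.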
BAZ2B inh: qHTS Assay for Inhibitors of BAZ2B; Bromodomain adjacent to zinc finger domain protein 2B (Homo sapiens), Q9UIF8; AlphaScreen BAZ2B-H3K14Ac peptide displacement; Potency, µM (top dose mostly 114 µM), for inactives: at the top dose activity change, negative = inhibition, hits mostly inhibitors; actives 4.4% (n = 360,000); AID 504333, 2011; also: potency is read from the fitted curve at half-maximal effect; % is scaled to controls: 0 for no effect and ±100 for the full control effect; nearly all actives have a fitted effect of over 60% in size
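BAZ2B 50 nM plus b-H3(5-23)K14Ac 50 nM, PBS pH 7.4/0.01% Tween-20, 30 min RT; compound added (max 110 uM), 30 min RT; streptavidin donor/Ni-chelate acceptor beads 10 ug/mL final, 20 min dark; AlphaScreen read.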
HP1b binding inh: HTS for Inhibitors of HP1-beta Chromodomain Interactions with Methylated Histone Tails; AID 540317, 2011; actives 0.56% (n = 390,000); Potency, µM (series often up to 114 µM), without a hit: top-dose activity change, negative = inhibition, most hits filed as inhibitors; AlphaScreen HP1-beta / biotin-H3K9me3 peptide binding; Chromobox protein homolog 1 (Homo sapiens), P83916; also: potency is read from the fitted curve at half-maximal effect; nearly all actives have a fitted effect of over 70% in size
Target sequence (P83916 whole entry, looked up): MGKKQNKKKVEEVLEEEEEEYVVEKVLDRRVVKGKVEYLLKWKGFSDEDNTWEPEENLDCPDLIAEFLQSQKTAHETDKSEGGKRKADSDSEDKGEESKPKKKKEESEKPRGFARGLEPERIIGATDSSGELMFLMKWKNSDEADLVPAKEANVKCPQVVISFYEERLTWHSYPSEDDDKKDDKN
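AlphaScreen: HP1-beta (50 nM) preformed 30 min with biotin-H3(1-18)K9me3 peptide (50 nM) in PBS pH 7.4, 0.01% Tween-20. Compound added for 30 min at RT, then streptavidin donor/nickel chelate acceptor beads (10 ug/mL) for 30 min.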
JMJD2A Tudor: qHTS Assay for Inhibitors of JMJD2A-Tudor Domain. Potency, µM (series often up to 114 µM), for the others: at the highest dose activity change, negative = inhibition, hits mostly inhibitors. actives 4.4% (n = 390,000). AlphaScreen JMJD2A-Tudor / H3K4me3 peptide binding; also: potency is read from the fitted curve at half-maximal effect; % is scaled to controls: 0 for no effect and ±100 for the full control effect; nearly all actives have a fitted effect of over 50% in size
PI5P4Ka inh: qHTS for Inhibitors of phosphatidylinositol 5-phosphate 4-kinase (PI5P4K); Phosphatidylinositol 5-phosphate 4-kinase type-2 alpha (Homo sapiens), P48426; PI5P4Kalpha enzyme, ADP-Glo luminescence, 60 min; stronger effect = lower value; max response, %; actives 1.2% (n = 330,000); active = max response of -50% or lower; inconclusive = between -30% and -50%; inactive = -30% or higher; also: value at the top dose of about 77 µM; % is scaled to controls: 0 for no effect and ±100 for the full control effect
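Reactions run in 0.038 M HEPES pH 7.4, 0.28 mM EGTA, 0.1% CHAPS and 5% DMSO, with PI5P4Kalpha, substrate, compound and 5 microM ATP final, one hour at room temperature. Readout is ADP-Glo luminescence.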
L3MBTL1 inh-2: qHTS Assay for the Inhibitors of L3MBTL1: Hit Validation; actives 91% (n = 500); shares compounds with L3MBTL1 inh-1; Potency, µM, actives largely listed as inhibitors; L3MBTL1 methyl-lysine binding inhibition, biochemical qHTS; also: potency is read from the fitted curve at half-maximal effect; nearly all actives have a fitted effect of over 70% in size
L3MBTL1 ctr: qHTS Assay for the Inhibitors of L3MBTL1: Hit Validationin AlphaScreen Counterscreen; shares compounds with L3MBTL1 inh-1; AlphaScreen counterscreen, signal inhibition; Potency, µM (titrated, usually from 57.1 µM), for inactives: at the highest dose activity change, negative = inhibition, most hits filed as inhibitors; 500 tested, under 10 active; also: potency is read from the fitted curve at half-maximal effect; 0% is about no effect
ADP-Glo interf: qHTS for Inhibitors of PI5P4K: ADP-Glo counter assay; shares compounds with PI5P4Ka inh; ADP-Glo detection counter-screen, luciferase luminescence, no enzyme; Potency, µM (highest dose often 76.9 µM), for the others: at the highest dose activity change, negative = inhibition, actives largely listed as inhibitors; 1,100 tested, under 10 active; AID 743285, 2014
The depositor's hits bear a star; u = inconclusive; x = no result given; [ ] = another dose, or the depositor's remark. The list is not random: actives were taken first. Their share in the collection is about 5.7%. Unless noted, calls follow the shape of the dose curve; as a rule, active = well fitted curve in the direction sought with a large enough effect; inconclusive = small, poorly fitted or top-dose-only effect, or another doubt; inactive = no such curve, though single readings can be large; an effect the other way counts as inactive or inconclusive.

SMILES | KDM4E inh | L3MBTL1 inh-1 | BAZ2B inh | HP1b binding inh | JMJD2A Tudor | PI5P4Ka inh | L3MBTL1 inh-2 | L3MBTL1 ctr | ADP-Glo interf
COc1ccc(Cl)cc1NC(=O)COC(=O)c1cc(NS(=O)(=O)c2cccs2)ccc1O | 4% | 40µM* | 3% | 31% | -8% | -19 | u | 6% | x
COc1ccc(N2Cc3cccc(C(=O)N4CCN(C(=O)c5ccco5)CC4)c3C2=O)cc1 | -9% | 28µM* | 50µM* | u | 50µM* | -84* | 2.7* | -16% | -5%
CC1(OC(=O)c2ccc(Cl)nc2)C(=O)C=C2C=C(C3CC3)OC=C2C1=O (centres undefined) | -4% | x | x | x | x | x | x | x | x
CCOC(=O)c1c(-c2ccco2)csc1NC(=O)COC(=O)c1cnc(C)cn1 | x | 32µM* | 50µM* | u | u | -51* | 24* | 0% | 0%
COc1ccc(N2CCN(CC(=O)Nc3ccccc3C(=O)NC(C)c3ccccc3)CC2)cc1 (centres undefined) | x | x | x | x | x | -3 | x | x | x
Cc1cccc(NC(=O)/C(=C\c2ccc([N+](=O)[O-])o2)NC(=O)c2ccc(Cl)cc2)c1 | 3% | 28µM* | 50µM* | u | 35µM* | u | 13* | 1% | x
Cc1nnc(NC(=O)CSc2nnc(-c3ccco3)n2C(C)C)s1 | x | x | -20% | 26% | 1% | 1 | x | x | x
O=C(NCc1ccco1)c1cc2ccc(O)cc2oc1=O | u | 20µM* | 56µM* | 2% | -26% | -81* | 9.5* | 3% | u
N#Cc1c(NC(=O)CSc2ncnc3sccc23)oc(-c2ccco2)c1-c1ccco1 | -14% | 13µM* | 45µM* | u | 79µM* | -79* | 17* | -12% | 4%
O=C(Nc1cccc(S(=O)(=O)NC2=NCCCCC2)c1)c1cc(-c2ccco2)nc2ccccc12 | u | 35µM* | u | u | -20% | -73* | 3* | 3% | -10%
O=C(Oc1c(CN2CCOCC2)cc(Cl)c2cccnc12)c1ccccc1Br | u | 32µM* | 20µM* | 18% | 40µM* | 0 | 24* | 2% | x
CC(=O)OC1CC2C(C)(C)C(O)CC(O)[C@@]2(C)C2CC[C@@]3(C)C(=CC(=O)OC3c3ccoc3)[C@]12C (some centres undefined) | 3% | x | x | x | x | x | x | x | x
Nc1ncc(S(=O)(=O)Nc2ccc(F)cc2F)cn1 | x | x | 3% | 26%[57 µM] | -5% | x | x | x | x
Cc1ccccc1N(C=O)c1ccccc1C | x | x | x | 3%[57 µM] | -8% | -4 | x | x | x
COc1ccc(S(=O)(=O)n2nc(C)c(S(=O)(=O)N3CCCCCC3)c2C)cc1C | x | x | u | 8%[57 µM] | u | x | x | x | x
